Measured values as given in PubChem BioAssay (NCATS).
Records with an inconclusive call do not appear. Calls of active or inactive are those of the source. Unless noted, calls come from the whole dose curve; as a rule, active = well fitted curve in either direction with a large enough effect (not every such curve was filed as active); inconclusive = small, poorly fitted or top-dose-only effect, or another doubt; inactive = flat fitted curve, though single readings scatter.

Key:
[1] = AP1 Signaling Pathway (AID 357); settings: ME-180 AP-1-bla reporter, EGF-induced, beta-lactamase ratio, 5 h; at 17.2 µM (top of the series) unless noted;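 note: ME-180 reporter cells stimulated with EGF at its EC50 level; % is set by controls: 0 for no effect and ±100 for the full control effect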
In short: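 Beta-lactamase reporter under AP-1 response element, ME-180 background. Stimulus: EC50 EGF. Compound exposure 5 h, 37 °C. Detection: CCF4, 2.5 h RT, 460/530 nm. Values: AC50 from titration.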

[2] = NFAT Signaling Pathway (AID 444); settings: Jurkat NFAT-bla M1, carbachol, beta-lactamase ratio, 5 h; at 17.2 µM (top of the series) unless noted;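 note: carbachol stimulus at about its EC50 of 1 µM final; % is set by controls: 0 for no effect and ±100 for the full control effect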
In short: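 Read-out: CCF4 FRET ratio (460 nm/530 nm) after 1 h RT dye loading, used for %activity and AC50 from titration series. Cells: Jurkat NFAT-β-lactamase/M1 line, treated with compound plus 1 uM carbachol for 5 h, 37 °C.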

[3] = Stat Signaling Pathway (AID 446); settings: ME-180 SIE beta-lactamase reporter, IL-6 stimulated, 5 h; at 17.2 µM (top of the series) unless noted;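 note: ME-180 cervical cancer cells given 40 pM IL-6 alongside compound; SIE-controlled beta-lactamase reporter measured as 460/530 nm FRET emission ratio; % is set by controls: 0 for no effect and ±100 for the full control effect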
In short: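 ME-180 cells carrying a SIE-driven beta-lactamase reporter are stimulated with 40 pM IL-6 for 5 h at 37C in the presence of compound. The 460/530 nm FRET substrate ratio is read after 2.5 h at RT. Data are normalised to 300 pM IL-6 and to 125 nM JAK inhibitor controls.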

[4] = biological target: Glucocorticoid receptor (Homo sapiens) (UniProt P04150); assay: GR-GFP Redistribution (AID 450;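 active = compounds whose dose series gives a full or clear partial fitted curve of increased nuclear translocation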; note: potency is the fitted concentration of half-maximal effect)
[5] = biological target: Glucocorticoid receptor (Homo sapiens) (UniProt P04150); assay: GR-EFC Redistribution (AID 451; calls by dose curve; note: potency is the fitted concentration of half-maximal effect); settings: CHO-K1 GR-EFC translocation, beta-gal luminescence, 2 h
In short: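 Translocation of GR-ED fusion to nuclear EA restores b-gal, read by luminescence after 1 h room-temperature detection. Engineered CHO-K1 biosensor cells, 1,000/well, exposed 2 h at 37 C to titrations up to 46 uM final.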

[6] = biological target: Mitogen-activated protein kinase 10 (Mus musculus) (UniProt Q61831); assay: JNK3 AlphaScreen Assay (AID 530);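 note: kinase came from lysate of stimulated human HepG2 cells; signal reports phosphorylation of biotinylated GST-cJun 1-79 at Ser73 with 10 µM ATP; % is set by controls: 0 for no effect and ±100 for the full control effect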
In short: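 Compound titrations were preincubated 15 minutes at room temperature with substrate, antibody and pre-activated JNK3-containing HepG2 lysate. Reactions were started with 10 uM ATP and stopped with EDTA-containing bead buffer for AlphaScreen detection.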

[7] = biological target: 3',5'-cyclic-AMP phosphodiesterase 4B (Homo sapiens) (UniProt Q07343); assay: qHTS Assay for Inhibitors of PDE-IV (AID 607; active = well fitted activation curve with a large enough effect in the main read-out, with a control signal flat, not every such curve was filed as active; note: % of control where 0% means no effect)
In short: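 HEK293 ACTOne cells with CNG channel (1000/well), endogenous PDE4; membrane potential dye, compounds up to 22.9 uM final. Fluorescence Ex 535/Em 590; RO 20-1724 (100 uM final) as reference.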

[8] = biological target: Guanine nucleotide-binding protein G(i) subunit alpha-1 (Homo sapiens) (UniProt P63096); assay: qHTS Assay for Inhibitors of RGS12 GoLoco Motif Activity (Green Fluorophore) (AID 879; active = well fitted curve in the direction sought with a large enough effect; an effect the other way counts as inactive or inconclusive;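 note: 0% = labeled peptide with Gαi1 and full inhibition = labeled peptide alone without protein; negative values mean loss of peptide binding seen as reduced polarization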)
In short: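 Fluorescence polarization assay: 50 nM Gαi1 with 10 nM FITC-labeled RGS12 GoLoco peptide in 10 mM Tris pH 7.5, 150 mM NaCl, 0.1 mM GDP, 0.05% NP40, 10 min at room temperature with compound.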

[9] = qHTS Assay for Identification of Small Molecule Agonists for Thrombopoietin (TPO) Signaling Pathway (AID 917; active = well fitted curve in the direction sought with a large enough effect; an effect the other way counts as inactive or inconclusive; note: % is set by controls: 0 for no effect and ±100 for the full control effect)
In short: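 We measured Glycoprotein IIb promoter–luciferase output in IL-3-starved Ba/F3 murine cells expressing the human TPO receptor after 24 hrs at 37 C with compounds and 26 pM TPO.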

[10] = biological target: Muscarinic acetylcholine receptor M1 (Rattus norvegicus) (UniProt P08482); assay: qHTS Assay for Antagonists of Acetylcholine Muscarinic M1 Receptor: Measurement of IP-One Response (AID 944; active = well fitted curve in the direction sought with a large enough effect; an effect the other way counts as inactive or inconclusive; note: nearly all actives have a fitted effect of over 75% in size)
In short: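 M1-CHO (rat), 2000 cells/well, overnight recovery; cpd 10 min; carbachol EC80 (200 nM), 30 min, HEPES buffer + 50 mM LiCl pH 7.4; IP-One HTRF, Ex 337, Em 620/665 nm.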

[11] = biological target: Pyruvate kinase (Leishmania mexicana) (UniProt Q27686); assay: qHTS Validation Assay for Inhibitors of Leishmania Mexicana Pyruvate Kinase (AID 945; active = well fitted curve in the direction sought with a large enough effect; an effect the other way counts as inactive or inconclusive;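 note: 0% = DMSO only neutral control wells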)
In short: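 Mutant LmPYK (E451W), 0.2 nM, plus 0.5 mM PEP and 0.1 mM ADP in 50 mM imidazole pH 7.2 containing 0.01% Tween 20 and 0.05% BSA. Incubated 1 h at room temperature; luminescence via PKLight, normalized to DMSO.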

[12] = biological target: Pyruvate kinase PKM (Homo sapiens) (UniProt P14618); assay: qHTS Assay for Activators of Human Muscle Pyruvate Kinase (AID 954; active = well fitted curve in the direction sought with a large enough effect, not every such curve was filed as active;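 note: 0% = uninhibited enzyme and -100% = no enzyme or full thiadiazolimine inhibition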)
In short: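 Purified human PKM2 (0.1 nM) with 0.5 mM PEP (Km) and 0.1 mM ADP in 50 mM imidazole pH 7.2, KCl, MgCl2, 1 h at room temperature; ATP formed read by coupled luciferase luminescence. Normalized to no-enzyme/110 uM thiadiazolimine inhibition; 0.3 nM enzyme column for activation.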

[13] = biological target: Alpha-galactosidase A (Homo sapiens) (UniProt P06280); assay: Counterscreen for Glucocerebrosidase Inhibitors: qHTS Assay for Human alpha-Galactosidase at pH 4.5 (AID 992; active = well fitted curve in the direction sought with a large enough effect; an effect the other way counts as inactive or inconclusive; note: 0% is about no effect)
In short: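 Human enzyme (2 nM) with 80 uM 4-methylumbelliferyl alpha-D-galactopyranoside in 50 mM citric acid, 0.005% Tween-20, pH 4.5, 20 min at room temperature. Compounds 0.7 nM–77 uM; fluorescence Ex 365/Em 440 after pH 10 stop; AC50 from Hill fits.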

[14] = biological target: Tyrosyl-DNA phosphodiesterase 1 (Homo sapiens) (UniProt Q9NUW8); assay: Confirmation Assay for Inhibitors of Tyrosyl-DNA Phosphodiesterase (TDP1) (AID 489007; active = well fitted curve in the direction sought with a large enough effect; an effect the other way counts as inactive or inconclusive; note: potency is the fitted concentration of half-maximal effect; nearly all actives have a fitted effect of over 40% in size); settings: recombinant human TDP1 enzymatic activity, dose-response
In short: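 Tdp1 1 nM + cpd, 15 min RT; add biotin/phosphotyrosine-FITC oligo 15 nM, 5 min RT; add AS donor/acceptor beads 10 ug/ml, 10 min RT; read AlphaScreen. No-enzyme wells = max signal.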

[15] = biological target: Cytochrome P450 2D6 (Homo sapiens) (UniProt P10635); assay: qHTS Assay for Inhibitors and Substrates of Cytochrome P450 2D6 (AID 891; active = well fitted curve in the direction sought with a large enough effect; an effect the other way counts as inactive or inconclusive; note: potency is the fitted concentration of half-maximal effect; nearly all actives have a fitted effect of over 60% in size)
In short: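 Human CYP2D6 (5 nM) with 30 uM Luciferin-ME EGE (at Km) in 100 mM KPO4, compound preincubated 10 min, then NADPH regeneration system for 60 min at room temperature. Luciferin read by luminescence; normalized to 1.43 uM quinidine.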

[16] = qHTS Assay for Identification of Small Molecule Agonists for Hypoxia Response Element Signaling Pathway (AID 914; active = well fitted activation curve with a large enough effect in the signal ratio, with a control signal flat, not every such curve was filed as active; the % refers to the signal ratio; note: % of control where 0% means no effect); settings: ME-180 (cervical carcinoma) HRE-bla reporter, beta-lactamase ratio, CoCl2, 17 h; activation: stronger effect = higher value
In short: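 Reporter activity (beta-lactamase, CCF4 460nm/530nm ratio) in HRE-bla ME-180 cells is recorded after 17 h compound exposure with EC50 CoCl2 at 37 degrees Celsius. AC50 values come from titration data.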

Glucocorticoid receptor (Homo sapiens), sequence (P04150 whole entry, looked up, the tested form may be a part): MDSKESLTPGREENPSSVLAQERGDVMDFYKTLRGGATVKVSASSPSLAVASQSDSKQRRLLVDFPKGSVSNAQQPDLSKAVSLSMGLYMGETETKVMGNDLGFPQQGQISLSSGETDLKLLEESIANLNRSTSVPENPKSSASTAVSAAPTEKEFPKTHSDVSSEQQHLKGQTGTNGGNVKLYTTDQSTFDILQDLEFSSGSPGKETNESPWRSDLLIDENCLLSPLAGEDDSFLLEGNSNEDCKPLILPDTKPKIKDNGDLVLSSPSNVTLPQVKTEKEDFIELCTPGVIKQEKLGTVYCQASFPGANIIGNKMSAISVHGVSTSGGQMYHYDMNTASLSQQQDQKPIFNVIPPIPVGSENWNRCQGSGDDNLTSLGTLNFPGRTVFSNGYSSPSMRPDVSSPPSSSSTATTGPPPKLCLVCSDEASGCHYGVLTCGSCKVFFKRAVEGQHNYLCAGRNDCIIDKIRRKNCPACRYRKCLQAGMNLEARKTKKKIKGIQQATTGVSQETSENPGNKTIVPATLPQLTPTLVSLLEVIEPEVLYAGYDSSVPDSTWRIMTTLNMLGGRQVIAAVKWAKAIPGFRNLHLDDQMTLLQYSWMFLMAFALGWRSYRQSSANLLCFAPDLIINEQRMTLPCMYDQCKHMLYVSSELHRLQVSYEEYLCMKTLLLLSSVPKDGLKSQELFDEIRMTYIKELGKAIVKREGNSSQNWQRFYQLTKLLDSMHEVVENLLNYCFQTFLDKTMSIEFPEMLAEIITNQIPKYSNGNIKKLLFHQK
3',5'-cyclic-AMP phosphodiesterase 4B (Homo sapiens), sequence (Q07343 whole entry, looked up): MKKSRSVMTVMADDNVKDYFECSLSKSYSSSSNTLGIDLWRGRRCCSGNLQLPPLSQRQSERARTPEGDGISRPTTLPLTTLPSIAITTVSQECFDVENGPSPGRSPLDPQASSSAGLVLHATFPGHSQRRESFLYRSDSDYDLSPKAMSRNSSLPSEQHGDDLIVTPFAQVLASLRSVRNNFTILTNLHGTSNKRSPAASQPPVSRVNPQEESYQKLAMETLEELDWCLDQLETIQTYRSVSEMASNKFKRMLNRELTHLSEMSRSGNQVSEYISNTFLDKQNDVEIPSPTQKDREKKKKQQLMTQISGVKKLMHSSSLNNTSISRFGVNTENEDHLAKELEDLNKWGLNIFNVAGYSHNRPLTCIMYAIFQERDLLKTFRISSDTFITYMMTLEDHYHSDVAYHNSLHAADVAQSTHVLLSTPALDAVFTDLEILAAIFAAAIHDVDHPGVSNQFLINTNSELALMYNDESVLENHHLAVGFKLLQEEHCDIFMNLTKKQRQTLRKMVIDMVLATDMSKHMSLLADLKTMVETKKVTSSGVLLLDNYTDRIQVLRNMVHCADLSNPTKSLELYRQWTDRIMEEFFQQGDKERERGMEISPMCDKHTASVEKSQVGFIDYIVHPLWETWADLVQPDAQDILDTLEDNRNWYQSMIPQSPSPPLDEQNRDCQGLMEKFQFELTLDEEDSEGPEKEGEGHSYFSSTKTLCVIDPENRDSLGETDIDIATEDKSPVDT
Guanine nucleotide-binding protein G(i) subunit alpha-1 (Homo sapiens), sequence (P63096 whole entry, looked up): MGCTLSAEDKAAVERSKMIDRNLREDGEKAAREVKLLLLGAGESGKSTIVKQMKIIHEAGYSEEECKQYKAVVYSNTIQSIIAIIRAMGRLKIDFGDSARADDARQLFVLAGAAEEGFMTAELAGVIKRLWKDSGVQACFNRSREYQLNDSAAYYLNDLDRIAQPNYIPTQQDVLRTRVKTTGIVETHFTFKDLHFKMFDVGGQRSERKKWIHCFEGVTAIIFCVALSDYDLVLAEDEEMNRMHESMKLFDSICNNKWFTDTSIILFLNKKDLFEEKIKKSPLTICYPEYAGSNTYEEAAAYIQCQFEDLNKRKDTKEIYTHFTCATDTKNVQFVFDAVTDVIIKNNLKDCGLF
Pyruvate kinase (Leishmania mexicana), sequence (Q27686 2-499 E452W): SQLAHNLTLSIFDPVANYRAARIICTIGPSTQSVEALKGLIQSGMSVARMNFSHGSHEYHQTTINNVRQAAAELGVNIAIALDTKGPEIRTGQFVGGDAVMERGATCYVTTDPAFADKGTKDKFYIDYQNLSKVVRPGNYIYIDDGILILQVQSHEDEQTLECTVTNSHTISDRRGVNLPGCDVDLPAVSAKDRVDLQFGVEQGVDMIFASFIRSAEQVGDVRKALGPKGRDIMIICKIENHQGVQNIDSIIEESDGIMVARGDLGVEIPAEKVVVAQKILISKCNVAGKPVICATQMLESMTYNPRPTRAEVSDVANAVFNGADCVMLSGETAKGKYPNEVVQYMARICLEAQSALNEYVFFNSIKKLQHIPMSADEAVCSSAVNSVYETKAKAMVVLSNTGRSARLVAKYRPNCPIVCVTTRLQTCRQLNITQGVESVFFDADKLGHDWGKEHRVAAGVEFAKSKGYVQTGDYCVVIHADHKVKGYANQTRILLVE
Tyrosyl-DNA phosphodiesterase 1 (Homo sapiens), sequence (Q9NUW8 whole entry, looked up): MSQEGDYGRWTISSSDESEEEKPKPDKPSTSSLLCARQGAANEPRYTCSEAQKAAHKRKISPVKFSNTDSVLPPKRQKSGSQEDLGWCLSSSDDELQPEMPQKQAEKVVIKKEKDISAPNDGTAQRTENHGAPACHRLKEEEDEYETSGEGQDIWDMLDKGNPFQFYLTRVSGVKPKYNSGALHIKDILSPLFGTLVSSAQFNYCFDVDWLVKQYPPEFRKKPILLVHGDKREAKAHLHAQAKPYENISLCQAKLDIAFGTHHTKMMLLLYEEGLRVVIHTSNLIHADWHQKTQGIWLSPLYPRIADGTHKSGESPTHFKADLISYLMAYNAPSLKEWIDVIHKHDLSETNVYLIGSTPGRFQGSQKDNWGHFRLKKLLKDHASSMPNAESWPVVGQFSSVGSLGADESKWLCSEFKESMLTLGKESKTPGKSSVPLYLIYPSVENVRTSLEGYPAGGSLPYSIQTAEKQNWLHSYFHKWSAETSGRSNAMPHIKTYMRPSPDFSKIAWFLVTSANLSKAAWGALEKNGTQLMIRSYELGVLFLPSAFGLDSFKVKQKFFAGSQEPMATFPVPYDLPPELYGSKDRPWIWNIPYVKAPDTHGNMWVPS
Cytochrome P450 2D6 (Homo sapiens), sequence (P10635 whole entry, looked up): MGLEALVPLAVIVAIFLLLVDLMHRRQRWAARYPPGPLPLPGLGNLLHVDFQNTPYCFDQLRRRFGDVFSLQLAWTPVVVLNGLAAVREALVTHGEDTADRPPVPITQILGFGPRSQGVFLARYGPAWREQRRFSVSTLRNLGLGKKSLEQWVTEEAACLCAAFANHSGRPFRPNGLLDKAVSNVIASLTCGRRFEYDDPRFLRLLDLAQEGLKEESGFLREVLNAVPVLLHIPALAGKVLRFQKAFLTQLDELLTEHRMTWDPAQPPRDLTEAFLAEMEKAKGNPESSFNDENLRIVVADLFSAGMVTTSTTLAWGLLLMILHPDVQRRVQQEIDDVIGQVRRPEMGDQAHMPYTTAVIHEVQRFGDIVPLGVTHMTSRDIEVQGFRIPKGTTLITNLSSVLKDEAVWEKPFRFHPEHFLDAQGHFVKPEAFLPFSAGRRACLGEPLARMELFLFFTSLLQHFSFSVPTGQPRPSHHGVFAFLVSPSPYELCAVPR
Muscarinic acetylcholine receptor M1 (Rattus norvegicus), sequence (P08482 whole entry, looked up): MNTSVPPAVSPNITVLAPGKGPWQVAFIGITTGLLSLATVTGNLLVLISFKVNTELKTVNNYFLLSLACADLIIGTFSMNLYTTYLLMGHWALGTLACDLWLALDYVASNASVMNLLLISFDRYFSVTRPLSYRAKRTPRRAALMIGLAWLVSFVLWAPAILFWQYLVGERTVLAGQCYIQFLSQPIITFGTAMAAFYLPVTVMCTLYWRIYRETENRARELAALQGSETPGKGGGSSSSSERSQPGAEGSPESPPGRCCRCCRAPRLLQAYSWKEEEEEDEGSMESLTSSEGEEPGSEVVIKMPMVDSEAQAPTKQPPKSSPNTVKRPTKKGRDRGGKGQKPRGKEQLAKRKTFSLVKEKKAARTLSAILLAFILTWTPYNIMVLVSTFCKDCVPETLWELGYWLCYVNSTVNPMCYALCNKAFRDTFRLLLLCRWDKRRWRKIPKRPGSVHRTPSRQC
Pyruvate kinase PKM (Homo sapiens), sequence (P14618 whole entry, looked up): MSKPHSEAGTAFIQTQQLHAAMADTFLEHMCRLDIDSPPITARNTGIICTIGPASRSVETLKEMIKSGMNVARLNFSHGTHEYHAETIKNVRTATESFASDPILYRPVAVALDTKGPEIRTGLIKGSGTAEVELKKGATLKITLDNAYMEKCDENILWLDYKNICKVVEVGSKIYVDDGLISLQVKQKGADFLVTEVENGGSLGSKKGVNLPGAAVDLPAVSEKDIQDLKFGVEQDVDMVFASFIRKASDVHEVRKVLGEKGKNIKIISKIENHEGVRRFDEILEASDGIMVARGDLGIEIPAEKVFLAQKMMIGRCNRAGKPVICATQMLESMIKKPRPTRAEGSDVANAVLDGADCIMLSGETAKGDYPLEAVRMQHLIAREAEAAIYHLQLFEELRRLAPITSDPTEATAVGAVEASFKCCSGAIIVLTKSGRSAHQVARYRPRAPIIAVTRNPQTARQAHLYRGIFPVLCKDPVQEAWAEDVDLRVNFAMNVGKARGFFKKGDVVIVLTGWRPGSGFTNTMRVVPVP
Alpha-galactosidase A (Homo sapiens), sequence (P06280 whole entry, looked up): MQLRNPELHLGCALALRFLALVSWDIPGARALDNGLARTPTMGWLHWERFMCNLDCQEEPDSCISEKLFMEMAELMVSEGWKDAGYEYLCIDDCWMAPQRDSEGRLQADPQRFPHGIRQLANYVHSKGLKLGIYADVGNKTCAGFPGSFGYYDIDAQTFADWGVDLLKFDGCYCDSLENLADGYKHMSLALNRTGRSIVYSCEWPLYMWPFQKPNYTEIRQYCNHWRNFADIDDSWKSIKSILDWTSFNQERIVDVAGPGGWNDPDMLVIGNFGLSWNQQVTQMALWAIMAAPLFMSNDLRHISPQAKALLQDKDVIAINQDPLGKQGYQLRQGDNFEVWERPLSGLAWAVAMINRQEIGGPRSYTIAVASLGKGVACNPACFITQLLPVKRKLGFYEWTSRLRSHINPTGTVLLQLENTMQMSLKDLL

Cn1c(=O)c2c(nc(/C=C\c3cccc(Cl)c3)n2C)n(C)c1=O
inactive: activity change, negative = inhibition [1] 7.2% [at 38 µM] | activity change, negative = inhibition [2] -6.69% [at 38 µM] | activity, negative = inhibition [3] -14.4% [at 38 µM] | Potency [4] > 46 µM | Potency [5] > 46 µM | Potency [6] | Potency [7] | outcome [8] | Potency [9] | Potency [10] | Potency [11] | outcome [12] | outcome [13]

CCOC(=O)c1[nH]c2cc3c(cc2c1NC(=O)CN1CCC2(CC1)OCCO2)OCO3
inactive: activity change, negative = inhibition [1] -29.3% | activity change, negative = inhibition [2] 6.91% | activity, negative = inhibition [3] -9.66% | Potency [4] > 20.6 µM

Cc1ccc(C)n1Cc1ccc(C(=O)O)cc1
active: Potency [14] 1.41 µM
inactive: activity change, negative = inhibition [1] 2.78% | activity change, negative = inhibition [2] -7.86% | activity, negative = inhibition [3] 6% | Potency [4] > 20.6 µM

CC(C)(C)c1cc(Br)c(O)c(CN(Cc2cc(C(C)(C)C)cc(Br)c2O)C2CCCCC2)c1
active: Potency [15] 0.199 µM
inactive: activity change, negative = inhibition [1] 10.4% [at 7.69 µM] | activity change, negative = inhibition [2] 3.39% [at 7.69 µM] | activity, negative = inhibition [3] -1.22% [at 7.69 µM] | Potency [4] > 46 µM | Potency [5] > 9.22 µM | activity change, negative = inhibition [6] 19.2% [at 11.4 µM] | Potency [7]

N#Cc1nc(COc2ccccc2)oc1N1CCCC1
inactive: activity change, negative = inhibition [1] -20.4% | activity change, negative = inhibition [2] 4.75% | activity, negative = inhibition [3] 0.032% | Potency [4] > 20.6 µM | activation [16] -0.614%

CCOC(=O)C(c1ccccc1)N1CCN(c2ccc(OC)cc2)CC1 (stereo not given)
inactive: activity change, negative = inhibition [1] -19.8% | activity change, negative = inhibition [2] 19.4% | activity, negative = inhibition [3] 4.69% | Potency [4] > 20.6 µM | activation [16] -13.4%

O=C(NC1(C(F)(F)F)C(=O)Nc2c1c(=O)[nH]c(=O)n2Cc1ccco1)C1CCCCC1 (stereo not given)
inactive: activity change, negative = inhibition [1] -8.35% | activity change, negative = inhibition [2] -10.2% | activity, negative = inhibition [3] -2.02% | Potency [4] > 20.6 µM | activation [16] -5.1%

CCCOC(=O)CSC1=C(C#N)C(c2ccc3c(c2)OCO3)CC(=O)N1 (stereo not given)
inactive: activity change, negative = inhibition [1] -0.809% | activity change, negative = inhibition [2] 11.1% | activity, negative = inhibition [3] 1.94% | Potency [4] > 20.6 µM | activation [16] -15.4%
